This is part of a sample that, as a whole, favours compounds with a hit. Of some 83,000 tested, about 20% had one in any assay.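 Single-concentration screen, 48 h exposure, 96-well plates. Endpoint: percent growth. Below 10 = active.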 A number with no mark means an inactive call. Calls of active or inactive are those of the source.
Tests used:
Test in all cases: NCI-60 one-dose screen, 48 h (100 = growth as untreated, 0 = no growth, -100 = all killed)
Conditions in all cases: 10 µM unless noted
RPMI-8226 leukemia = test system: RPMI-8226 leukemia
OVCAR-8 ovarian = test system: OVCAR-8 ovarian
OVCAR-5 ovarian = test system: OVCAR-5 ovarian
OVCAR-4 ovarian = test system: OVCAR-4 ovarian
SK-OV-3 ovarian = test system: SK-OV-3 ovarian
IGROV1 ovarian = test system: IGROV1 ovarian
OVCAR-3 ovarian = test system: OVCAR-3 ovarian
HS 578T breast = test system: HS 578T breast
NCI/ADR-RES ovarian = test system: NCI/ADR-RES ovarian
T-47D breast = test system: T-47D breast

| Structure (SMILES) | growth (RPMI-8226 leukemia) | growth (OVCAR-8 ovarian) | growth (OVCAR-5 ovarian) | growth (OVCAR-4 ovarian) | growth (SK-OV-3 ovarian) | growth (IGROV1 ovarian) | growth (OVCAR-3 ovarian) | growth (HS 578T breast) | growth (NCI/ADR-RES ovarian) | growth (T-47D breast) |
| --- | --- | --- | --- | --- | --- | --- | --- | --- | --- | --- |
| CCC(CC)NCCCCCNc1cc(OC)cc2cccnc12 | 115% | 93.5% | 88.9% | 32.1% | 97.7% | 111% | 83.3% | 91.2% | 83.3% | 73.8% |
| COc1ccc2[nH]cc(/C=C3/C(=O)Nc4ccc(F)cc43)c2c1 | 62.4% | 84.1% | 88.5% | 75.6% | 104% | 98.2% | 108% | 72.6% | 84.9% | 92.2% |
| N#Cc1ccc(NC(=O)Nc2ccc(Oc3ccc(NC(=O)Nc4ccc(C#N)cc4)cc3)cc2)cc1 | -56.2% (active) | 31% | 47.4% | 33.8% | 58.7% | -21.5% (active) | 11.1% | 38.9% | 48.9% | 2.9% (active) |
| Clc1ccc2c(Nc3ccc4oc(NCCN5CCCC5)nc4c3)ccnc2c1 | 77% | 94.3% | 101% | 85.2% | 114% | 93.7% | 82.7% | 97.1% | 101% | 91.9% |
| O=C(/C=C/c1ccc(O)c(O)c1)N1CCN(c2ccc(Cl)cc2)CC1 | 42% | 61.6% | 95.3% | 51.4% | 80.7% | 14.9% | 60.3% | 80.2% | 58.7% | 49.2% |
| CCOC(=O)C1=C(C)N2C(=NC3=C(CCC/C3=C\c3ccc(Cl)cc3)C2c2ccc(Cl)cc2)S1 (stereo not given) | -19.1% (active) | 23% | 78.1% | 48.3% | 47% | 12.8% | -29.2% (active) | 51.7% | 39.4% | 25.3% |
| CCN(CC)CCCCNc1c2ccccc2[n+](C)c2c1[nH]c1ccccc12 | -42.6% (active) | -11.9% (active) | -5.18% (active) | -2.34% (active) | -11.5% (active) | -34.2% (active) | -13.6% (active) | -48.1% (active) | 86.5% | -11.7% (active) |
| COc1cc(C2C=C(c3ccc(C)cc3)Nc3nc(SC)[nH]c(=O)c32)ccc1Oc1ccnc2cc(Cl)ccc12 (stereo not given) | 65.6% | 83.4% | 84.3% | 86.3% | 106% | 90.5% | 81.1% | 90.8% | 72.6% | 82.3% |
| O=C(c1nn(-c2ccc(Cl)cc2)cc1O)n1nc(C(F)(F)F)cc1-c1ccccc1 | -10.4% (active) | 22.9% | 58.7% | 29.2% | 23.2% | 34.9% | -1.65% (active) | 15.8% | 19.4% | 44.9% |
| CCCCSc1cc(C)nc(N)n1 | 73.4% | 107% | 94% | 98.1% | 97.8% | 100% | 103% | 92.3% | 95% | 96.4% |
| COc1ccc(-c2cncn2-c2ccc(-c3nc4cc(OC)c(OC)c(OC)c4s3)cc2)cc1N | 62.2% | 37.1% | 96.4% | 46.7% | 103% | 58.8% | 44.2% | 74.7% | 52.4% | 50.5% |
| Cc1c(C(N)=O)sc2nc(SCC(=O)Nc3ccc(Cl)cc3)n(-c3ccccc3)c(=O)c12 | 112% | 118% | 93.9% | 101% | 105% | 20.6% | 131% | 348% | 97.2% | 91.1% |
| CC(C)c1nc(N(C)S(C)(=O)=O)nc(-c2ccc(F)cc2)c1/C=C/[C@@H](O)C[C@@H](O)CC(=O)O | 113% | 90.5% | 108% | 100% | 104% | 105% | 99.4% | 110% | 104% | 99.4% |
| COc1cc(C2=NN(C(C)=O)C(c3ccc(OC(C)=O)cc3OC(C)=O)O2)c(OC(C)=O)c2ccccc12 (stereo not given) | 8.23% (active) | 8.46% (active) | 54% | 21.1% | 20.1% | 21.7% | 20.5% | 56.7% | 11.7% | 11.3% |
| CCC(O)C(C)(C)C (stereo not given) | 122% | 103% | 114% | 118% | 110% | 112% | 123% | 95.8% | 97.7% | 112% |
| Cc1[nH]n(C(N)=S)c(=O)c1N=Nc1ccc(F)c(Cl)c1 | 78.2% | 91.2% | 102% | 94.9% | 280% | 102% | 88.3% | 127% | 117% | 249% |
| Cc1cc(C)c2c(c1)N1OC(C2)C[C@H]1/C=C/c1ccccc1 (stereo not given in full) | 94.9% | 102% | 99% | 81.8% | 116% | 82.3% | 116% | 122% | 95.9% | 93.6% |
| Cc1cc(NC(=O)Nc2cc(Cl)ccc2C)no1 | 88.8% | 110% | 104% | 99.6% | 99.7% | 68.5% | 117% | 125% | 101% | 89.4% |
| CCCn1cnc2c1c(=O)n(CCCCC(C)=O)c(=O)n2C | 101% | 98.3% | 110% | 97.1% | 95.1% | 97.6% | 115% | 104% | 108% | 99% |
| O=C(Nc1ccncc1)C(=O)c1cn(S(=O)(=O)c2cccc(F)c2)c2ccccc12 | 30.1% | 45% | 73.9% | 67.2% | 93.8% | 40.6% | 23.5% | 55.8% | -11.2% (active) | 31.6% |
| O=C(C(=O)N1CCCCC1)c1ccc(OC2OC(CO)C(O)C(O)C2O)cc1 (stereo not given) | 103% | 95.9% | 113% | 108% | 105% | 86.7% | 107% | 110% | 103% | 99.6% |
| c1ccc(-c2nnc(Nc3nnc(-c4ccccc4)s3)s2)cc1 | 87.8% | 103% | 100% | 101% | 96.8% | 86.7% | 105% | 100% | 118% | 93.8% |
| Nc1ccc2c3c(cccc13)-c1ccccc1-2 | 33.9% | 99.1% | 99.8% | 86.1% | 99.6% | 84% | 88.4% | 89.2% | 95.2% | 92.3% |
| Nc1nc(N)c([N+](=O)[O-])c(=O)[nH]1 | 97.4% | 106% | 100% | 114% | 100% | 110% | 108% | 100% | 101% | 92.2% |
| CCCCCCCCCCCCCCCCN=C(CC(=O)O)C(=O)O | 103% | 107% | 116% | 34.8% | 105% | 88.6% | 107% | 96.9% | 105% | 102% |
| O=C1/C(=C/c2ccc([N+](=O)[O-])s2)Oc2ccc(Br)cc21 | -6.04% (active) | -6.92% (active) | -66.8% (active) | -75.8% (active) | -34.3% (active) | -45.9% (active) | -65.3% (active) | 16.2% | -31.2% (active) | -55.7% (active) |
